PubChem BioAssay (EPA / NIEHS)
Active and inactive are the calls of the source. The calls were made as follows: active = hit-call score of the fitted dose curve at least 0.9, where 1 is the maximum; inactive = score below 0.9.

Assays:
[1] = APR_HepG2_NuclearSize_72hr: Apredica 72-hour HepG2 Assay for Nuclear Size (AID 2282925); conditions: high-content imaging, actives raise or lower the signal
Procedure, shortened: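 HepG2 cells dosed 72 h at 0.39–200 uM (10 concentrations, duplicate) in 0.5% v/v DMSO final. Fixed, Hoechst 33342-stained nuclei imaged; nuclear diameter measured by automated image analysis. Bidirectional fit versus DMSO.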

[2] = ATG_CRE_CIS: Attagene CIS-FACTORIAL HepG2 Assay for human cAMP Responsive Element (CRE) binding protein 3 (AID 2282926); conditions: HepG2 CRE cis-reporter, Attagene multiplexed mRNA; actives raise or lower the signal
Procedure, shortened: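 Transfected HepG2 were treated for 24 hours, then RNA was extracted and reporter cDNA amplified with sequence-specific primers. Labelled fragments were separated by capillary electrophoresis, and the CRE signal was fitted bidirectionally with DMSO as baseline.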

[3] = target: CCAAT/enhancer-binding protein beta (Homo sapiens) (UniProt P17676); assay: ATG_C_EBP_CIS: Attagene CIS-FACTORIAL HepG2 Assay for human CCAAT/Enhancer Binding Protein (C/EBP) beta (AID 2282927); conditions: HepG2 Attagene cis-factorial transcription factor reporter; actives raise or lower the signal
CCAAT/enhancer-binding protein beta (Homo sapiens), sequence (P17676 whole entry, looked up): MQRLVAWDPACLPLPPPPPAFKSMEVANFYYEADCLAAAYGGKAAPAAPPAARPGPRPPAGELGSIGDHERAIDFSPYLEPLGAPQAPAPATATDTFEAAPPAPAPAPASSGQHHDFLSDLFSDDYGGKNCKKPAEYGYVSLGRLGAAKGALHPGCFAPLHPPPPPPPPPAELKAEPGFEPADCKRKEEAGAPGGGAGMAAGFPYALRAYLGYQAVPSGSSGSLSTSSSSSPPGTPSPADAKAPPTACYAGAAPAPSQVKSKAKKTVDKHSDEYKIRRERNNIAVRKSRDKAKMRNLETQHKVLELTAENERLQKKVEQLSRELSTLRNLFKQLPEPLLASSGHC
Procedure, shortened: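 Transiently transfected HepG2 (MRTU library, endogenous TF-driven promoters); 24 h dosing; total RNA → oligo(dT) RT → PCR → 6-FAM primer extension → HpaI digest → CE; fit bidirectionally vs DMSO.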

[4] = ATG_DR4_LXR_CIS: Attagene CIS-FACTORIAL HepG2 Assay for human Liver X Receptor (LXR), DR4 submotif (AID 2282929); conditions: HepG2 Attagene DR4 cis-reporter, mRNA transcription; actives raise or lower the signal
Procedure, shortened: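 After transient transfection with multiplexed cis-promoter reporter units, HepG2 cells received test chemicals for 24 h. Reporter mRNA induction, detected by fluorescence after RT-PCR and capillary electrophoresis, was scored relative to DMSO.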

[5] = target: Aryl hydrocarbon receptor (Homo sapiens) (UniProt P35869); assay: ATG_Ahr_CIS: Attagene CIS-FACTORIAL HepG2 Assay for human Aryl Hydrocarbon Receptor (Ahr) (AID 2282930); conditions: HepG2 AhR cis-factorial reporter transcription; actives raise or lower the signal
Aryl hydrocarbon receptor (Homo sapiens), sequence (P35869 whole entry, looked up): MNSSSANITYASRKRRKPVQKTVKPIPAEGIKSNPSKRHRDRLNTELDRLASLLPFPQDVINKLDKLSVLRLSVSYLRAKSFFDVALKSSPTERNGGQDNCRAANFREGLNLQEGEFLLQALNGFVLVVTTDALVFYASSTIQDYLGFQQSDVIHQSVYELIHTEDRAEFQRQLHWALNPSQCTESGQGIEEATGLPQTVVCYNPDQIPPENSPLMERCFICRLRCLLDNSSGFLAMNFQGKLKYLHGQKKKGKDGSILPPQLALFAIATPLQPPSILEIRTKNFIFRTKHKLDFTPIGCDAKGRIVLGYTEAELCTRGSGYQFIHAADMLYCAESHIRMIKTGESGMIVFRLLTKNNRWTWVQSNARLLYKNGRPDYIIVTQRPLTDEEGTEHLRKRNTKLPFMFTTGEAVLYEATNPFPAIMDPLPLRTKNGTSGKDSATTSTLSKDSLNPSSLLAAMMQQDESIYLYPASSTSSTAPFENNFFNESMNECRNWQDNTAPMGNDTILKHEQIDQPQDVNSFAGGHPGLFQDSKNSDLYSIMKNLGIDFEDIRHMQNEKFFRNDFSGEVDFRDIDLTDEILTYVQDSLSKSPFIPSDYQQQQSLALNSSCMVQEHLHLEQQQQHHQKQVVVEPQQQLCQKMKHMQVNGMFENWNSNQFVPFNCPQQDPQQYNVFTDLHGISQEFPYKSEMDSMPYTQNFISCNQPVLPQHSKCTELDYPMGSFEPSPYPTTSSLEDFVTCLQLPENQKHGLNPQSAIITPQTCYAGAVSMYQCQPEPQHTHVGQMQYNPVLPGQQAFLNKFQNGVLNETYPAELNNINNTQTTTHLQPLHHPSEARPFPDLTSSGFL
Procedure, shortened: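 Read-out: reporter mRNA quantified by RT-PCR with fluorescent primer extension and capillary electrophoresis. Human HepG2 liver cells carried transfected cis-promoter reporter units and were exposed to chemical for 24 h; gain or loss fitted relative to DMSO.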

[6] = ATG_AP_1_CIS: Attagene CIS-FACTORIAL HepG2 Assay for human Activator Protein 1 (AP-1) (AID 2282931); conditions: HepG2 Attagene cis-factorial AP-1 reporter mRNA; actives raise or lower the signal
Procedure, shortened: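 After 24 h incubation with test chemical, RNA from transfected HepG2 cells was reverse-transcribed, amplified, fluorescently labelled and digested before capillary electrophoresis. Reporters were driven by cis-regulatory promoters; activity fitted bidirectionally versus DMSO.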

[7] = ATG_AP_2_CIS: Attagene CIS-FACTORIAL HepG2 Assay for human Activator Protein 2 (AP-2) (AID 2282932); conditions: HepG2 AP-2 cis-reporter, Attagene transcription factor profiling; actives raise or lower the signal
Procedure, shortened: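 HepG2 cells transiently transfected with cis-element reporter units and exposed for 24 h. Reporter mRNA measured by RT-PCR, FAM labelling, HpaI digestion and capillary electrophoresis. Changes in either direction fitted relative to DMSO.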

[8] = ATG_BRE_CIS: Attagene CIS-FACTORIAL HepG2 Assay for human Bone Morphogenetic Protein (BMP) Response Element (BRE) (AID 2282933); conditions: HepG2 BMP response element reporter, Attagene transcription factor profiling; actives raise or lower the signal
Procedure, shortened: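 Endogenous transcription factor activity at a BMP response element was monitored in transfected HepG2 cells 24 h after dosing. Fluorescent RT-PCR products were resolved by capillary electrophoresis, and activity was fitted in both directions versus DMSO.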

[9] = target: Transcription factor E2F1 (Homo sapiens) (UniProt Q01094); assay: ATG_E2F_CIS: Attagene CIS-FACTORIAL HepG2 Assay for human E2F Transcription Factor 1 (AID 2282935); conditions: HepG2 Attagene cis-reporter, E2F reporter RNA transcripts; actives raise or lower the signal
Transcription factor E2F1 (Homo sapiens), sequence (Q01094 whole entry, looked up): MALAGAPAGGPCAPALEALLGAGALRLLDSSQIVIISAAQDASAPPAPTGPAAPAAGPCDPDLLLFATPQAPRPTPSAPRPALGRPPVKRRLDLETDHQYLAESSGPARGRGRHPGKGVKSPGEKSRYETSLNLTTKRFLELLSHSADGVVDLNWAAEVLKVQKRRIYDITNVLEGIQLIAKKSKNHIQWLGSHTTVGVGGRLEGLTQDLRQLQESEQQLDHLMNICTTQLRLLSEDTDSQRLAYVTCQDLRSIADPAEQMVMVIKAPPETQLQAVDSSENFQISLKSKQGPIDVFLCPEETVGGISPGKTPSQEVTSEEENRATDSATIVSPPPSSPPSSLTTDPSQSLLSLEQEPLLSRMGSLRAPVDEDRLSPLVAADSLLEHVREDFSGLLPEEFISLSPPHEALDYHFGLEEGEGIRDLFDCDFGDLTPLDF
Procedure, shortened: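 Endogenous E2F1 activity read through cis-promoter reporter units transfected into HepG2. After 24 h compound treatment, reporter mRNA measured by RT-PCR, HpaI digestion and capillary electrophoresis. Bidirectional fit versus DMSO.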

[10] = ATG_E_Box_CIS: Attagene CIS-FACTORIAL HepG2 Assay for human Enhancer Box (E-box) (AID 2282936); conditions: HepG2 E-box cis-reporter transcription, actives raise or lower the signal
Procedure, shortened: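 HepG2 cells transiently transfected with multiplexed cis-element reporter units, dosed 24 h; reporter mRNA quantified by RT-PCR, 6-FAM labelling, HpaI digestion and capillary electrophoresis. E-box (USF1) signal fitted bidirectionally vs DMSO.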

[11] = ATG_M_61_CIS: Attagene CIS-FACTORIAL HepG2 Assay for M61 Transcription Factor (Internal Marker) (AID 2282937); conditions: HepG2 Attagene CIS-FACTORIAL M61 internal marker reporter; actives raise or lower the signal
Procedure, shortened: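 Using transiently transfected HepG2 liver cells, reporter transcript levels were assessed 24 h post-dosing by RT-PCR and capillary electrophoresis. Changes in either direction were fitted relative to DMSO controls.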

[12] = ATG_EGR_CIS: Attagene CIS-FACTORIAL HepG2 Assay for human Early Growth Response 1 (EGR1) (AID 2282938); conditions: HepG2 Attagene CIS-FACTORIAL EGR reporter mRNA; actives raise or lower the signal
Procedure, shortened: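 Fluorescent capillary-electrophoresis signal of reporter cDNA fragments serves as read-out. HepG2 cells bear transiently transfected cis-promoter reporter units and are exposed 24 h; gain- or loss-of-signal is fitted against DMSO.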

[13] = ATG_M_19_CIS: Attagene CIS-FACTORIAL HepG2 Assay for M19 Transcription Factor (Internal Marker) (AID 2282939); conditions: HepG2 Attagene CIS-FACTORIAL M19 internal marker reporter; actives raise or lower the signal
Procedure, shortened: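 Background-control endpoint from a multiplexed HepG2 reporter panel. Cells carrying cis-regulated reporter constructs are treated 24 h, then reporter transcripts are amplified, fluorescently labelled and sized by capillary electrophoresis. DMSO defines baseline.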

[14] = ATG_ERE_CIS: Attagene CIS-FACTORIAL HepG2 Assay for Estrogen Response Element (ERE) (AID 2282940); conditions: HepG2 ERE cis-reporter, Attagene RNA transcript; actives raise or lower the signal
Procedure, shortened: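 Cells used were human hepatoma HepG2, transfected with multiple reporter transcription units under cis-regulatory promoters. Reporter mRNA, read 24 h post-dosing via fluorescent RT-PCR products on capillary electrophoresis, was fitted bidirectionally relative to DMSO.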

[15] = ATG_Ets_CIS: Attagene CIS-FACTORIAL HepG2 Assay for human Erythroblast Transformation Specific (ETS) (AID 2282941); conditions: HepG2 ETS cis-reporter transcription, actives raise or lower the signal
Procedure, shortened: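 HepG2 cells transfected with multiple cis-regulated reporter units measuring endogenous ETS-driven transcription, 24 h after dosing. Reporter mRNA quantified by RT-PCR with capillary electrophoresis; bidirectional fit relative to DMSO.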

[16] = target: Hepatocyte nuclear factor 3-beta (Homo sapiens) (UniProt Q9Y261); assay: ATG_FoxA2_CIS: Attagene CIS-FACTORIAL HepG2 Assay for human Forkhead box A2 (FOXA2) (AID 2282942); conditions: HepG2 cis-reporter transcription factor activity, 24 h; actives raise or lower the signal
Hepatocyte nuclear factor 3-beta (Homo sapiens), sequence (Q9Y261 whole entry, looked up, the tested form may be a part): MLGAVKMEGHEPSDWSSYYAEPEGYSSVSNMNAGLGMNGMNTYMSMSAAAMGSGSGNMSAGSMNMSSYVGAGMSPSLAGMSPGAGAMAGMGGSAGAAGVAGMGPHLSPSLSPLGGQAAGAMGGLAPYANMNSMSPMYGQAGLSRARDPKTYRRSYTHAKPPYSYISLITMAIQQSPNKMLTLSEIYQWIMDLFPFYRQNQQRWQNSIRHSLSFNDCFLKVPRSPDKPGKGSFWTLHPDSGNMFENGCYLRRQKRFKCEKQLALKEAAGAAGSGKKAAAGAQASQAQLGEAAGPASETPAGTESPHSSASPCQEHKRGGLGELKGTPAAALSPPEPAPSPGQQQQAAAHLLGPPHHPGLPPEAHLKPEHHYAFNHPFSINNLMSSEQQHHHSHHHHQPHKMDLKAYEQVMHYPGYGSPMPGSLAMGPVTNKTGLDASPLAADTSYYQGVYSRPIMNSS
Procedure, shortened: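 Fluorescence signal of reporter cDNA fragments, separated by capillary electrophoresis, reflects endogenous transcription factor activity in transfected HepG2 after 24 h. Both increases and decreases fitted against DMSO.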

[17] = ATG_FoxO_CIS: Attagene CIS-FACTORIAL HepG2 Assay for human Forkhead box O (FoxO) (AID 2282943); conditions: HepG2 Attagene cis-reporter, FoxO element, mRNA; actives raise or lower the signal
Procedure, shortened: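 Read-out: fluorescence of 6-FAM-labelled reporter cDNA fragments resolved by capillary electrophoresis. Transiently transfected HepG2 cells were dosed for 24 h; activity fitted in both directions relative to DMSO controls.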

[18] = ATG_GATA_CIS: Attagene CIS-FACTORIAL HepG2 Assay for human GATA Binding Protein (AID 2282944); conditions: HepG2 GATA cis-element reporter, Attagene multiplex mRNA; actives raise or lower the signal
Procedure, shortened: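 Endogenous transcription factor activity was captured through cis-promoter-driven reporters in transfected HepG2 cells. After 24 h exposure, reporter transcripts were quantified by RT-PCR with fluorescent capillary electrophoresis, and responses fitted both directions against DMSO.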

[19] = target: Retinoic acid receptor alpha (Homo sapiens) (UniProt P10276); assay: ATG_DR5_RAR_CIS: Attagene CIS-FACTORIAL HepG2 Assay for human Retinoic Acid Receptor Alpha (RARE), DR5 submotif (AID 2282934); conditions: HepG2 Attagene cis-factorial RARE DR5 reporter, mRNA; actives raise or lower the signal;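 as to AC50: reporter responds to endogenous RAR alpha beta and gamma in HepG2 not RARA alone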
Retinoic acid receptor alpha (Homo sapiens), sequence (P10276 whole entry, looked up): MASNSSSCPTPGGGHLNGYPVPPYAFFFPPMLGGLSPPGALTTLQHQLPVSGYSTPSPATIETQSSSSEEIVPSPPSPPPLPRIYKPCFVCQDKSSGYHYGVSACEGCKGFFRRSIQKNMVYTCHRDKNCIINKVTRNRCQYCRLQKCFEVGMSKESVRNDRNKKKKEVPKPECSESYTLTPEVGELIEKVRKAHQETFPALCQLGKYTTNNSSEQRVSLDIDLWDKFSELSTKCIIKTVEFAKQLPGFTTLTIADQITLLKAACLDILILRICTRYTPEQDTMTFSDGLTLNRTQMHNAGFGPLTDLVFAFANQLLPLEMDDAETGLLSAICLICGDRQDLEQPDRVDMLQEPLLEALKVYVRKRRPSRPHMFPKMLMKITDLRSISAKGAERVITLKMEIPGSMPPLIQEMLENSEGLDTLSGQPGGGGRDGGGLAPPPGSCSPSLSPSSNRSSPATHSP
Procedure, shortened: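 Read-out: DR5-driven reporter transcript measured by RT-PCR, 6-FAM primer extension, HpaI digest and capillary electrophoresis. Human HepG2 liver cells carry transiently transfected cis-element reporter constructs; dosing lasts 24 h. Gain or loss of signal fitted against DMSO baseline.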

Measured: AC50

CN1CCN(Cc2cc(-c3ccc4[nH]c(=O)oc4c3)co2)[C@@H](c2ccc(F)cc2)C1
active: [2] 33 µM | [4] 56.5 µM | [6] 53.9 µM | [12] 33 µM
not listed: [19]
inactive: all other assays above

Cc1ccc(N(C)C)cc1
inactive: all assays above

CCCCCCCC=O
not listed: [19]
inactive: all other assays above

CC(C)(C)c1cc(O)c(C(C)(C)C)cc1O
active: [1] 26 µM | [2] 23 µM | [3] 89.1 µM | [4] 29.5 µM | [6] 31 µM | [8] 30.4 µM | [19] 57.1 µM | [12] 31.1 µM | [14] 31 µM
inactive: all other assays above

Cc1cc(=O)[nH]c(=S)[nH]1
not listed: [19]
inactive: all other assays above

CCCCOC(=O)CCCCCCCCC(=O)OCCCC
active: [4] 144 µM | [10] 142 µM
inactive: all other assays above

CCCCCCC(=O)OCC
active: [14] 34.7 µM
inactive: all other assays above

CCCCCCCCCCC
inactive: all assays above

CN1CCCC1=O
inactive: all assays above

Nc1ccc(S(=O)(=O)c2ccc(N)cc2)cc1
active: [14] 100 µM
inactive: all other assays above

NCCO
inactive: all assays above

COc1cc(-c2nc(NC(=O)c3cc4cc(C)cc(C)c4n3CC(=O)O)sc2CCC2CCCCC2)c(OC)cc1Cl
active: [2] 36 µM | [3] 4.79 µM | [5] 10.4 µM | [6] 3.59 µM | [7] 10.4 µM | [8] 10.4 µM | [10] 25.6 µM | [12] 9.13 µM | [15] 32.2 µM
not listed: [19]
inactive: all other assays above

CN[C@H]1CC[C@@H](c2ccc(Cl)c(Cl)c2)c2ccc(S(N)(=O)=O)cc21
not listed: [19]
inactive: all other assays above

c1cc(-c2ccncc2)ccn1
inactive: all assays above

CCOc1ccc2c(c1)C(C)=CC(C)(C)N2
active: [4] 175 µM | [6] 100 µM | [10] 156 µM | [12] 144 µM | [14] 25.5 µM | [15] 181 µM | [17] 179 µM
inactive: all other assays above

CC(CO)OC(C)CO (stereo unspecified) (tested in a mixture with another compound)
not listed: [19]
inactive: all other assays above

Cc1ccccc1Cl
not listed: [19]
inactive: all other assays above
